The values below come from PubChem BioAssay (Tox21).

Structures are written as SMILES. Inconclusive results are not listed. A call without a number means that no potency is given here. Calls of active or inactive are those of the source. Calls come from the whole dose curve; as a rule, active = well fitted cell-killing curve with a large enough effect in the repeat runs; inconclusive = weak or mixed curves; inactive = flat fitted curve, though single readings scatter.
Potency is the fitted concentration of half-maximal effect.

This assay in a line: qHTS RealTime-Glo MT Cell Viability Assay in HepG2 cells - 16 hour (AID 1224885). Note: nearly all actives have a fitted effect of over 50% in size. Conditions: RealTime-Glo luminescence; series mostly up to 76.8 µM. In short, it runs like this:
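Cells + NanoLuc/prosubstrate dispensed (600 cells/well) → 5 h at 37 C/5% CO2 → compounds in DMSO transferred → 40 h incubation at 37 C, luminescence read at 0, 8, 16, 24, 32, 40 h.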
Background: Quantitative high-throughput screening tests each substance at several concentrations.
For the compound `CN1C(C(=O)Nc2ccccn2)=C(O)c2ccccc2S1(=O)=O`, the Potency entry is “inactive”.
The value for `CC(=O)c1ccccn1` was “inactive”; that for `O=C(/C=C/c1ccccc1)OCc1ccccc1` was “inactive”; that for `O=C=Nc1ccc(Cc2ccc(N=C=O)cc2)cc1` was “inactive”.
The value for `O=Cc1ccccc1O` was “inactive”; that for `OC(CCl)CCl` was “inactive”.
The value for `Cc1c(OCC(F)(F)F)ccnc1CS(=O)c1nc2ccccc2[nH]1` (centres undefined) was “inactive”; that for `CCC(C)(O)CCCC(C)C` (centres undefined) was “inactive”.
`O=C(OCc1ccccc1)c1ccccc1O`: the Potency result was “inactive”.
For `COc1ccc(C(=O)CC(=O)c2ccc(C(C)(C)C)cc2)cc1`, the Potency result is “inactive”.
The value for `COC(=O)CCC(=O)OC` was “inactive”.
The same measure for `CCCCOCCOCCO`: “inactive”.
The same measure for `C=CC(C)(CCC=C(C)C)OC(C)=O` (centres undefined): “inactive”; for `Cc1ccc(C)c(O)c1C`: “inactive”; for `Nc1ccc(Cl)cc1Cl`: “inactive”.
In the case of `CC(C)Oc1ccc2c(=O)c(-c3ccccc3)coc2c1`, the Potency result was “inactive”.
The value for `O=C(c1ccccc1)c1ccccc1O` was “inactive”.
The value for `c1ccc2sc(SSN3CCOCC3)nc2c1` was 54.9 µM (active); that for `O=C(c1ccc(OCCN2CCCCC2)cc1)c1c(-c2ccc(O)cc2)sc2cc(O)ccc12` was “inactive”.
As to `O=[N+]([O-])c1ccc2c(c1)Cc1ccccc1-2`, the Potency entry was “inactive”.
For `CCCc1c(OCCCCc2nn[nH]n2)ccc(C(C)=O)c1O`, the Potency entry was “inactive”.
The value for `Brc1cc(Oc2cc(Br)c(Br)c(Br)c2Br)c(Br)c(Br)c1Br` was “inactive”.
Turning to `c1ccc2cc(Nc3ccc(Nc4ccc5ccccc5c4)cc3)ccc2c1`, the Potency result is “inactive”.
Take `CCOCCOCCO`: the Potency result was “inactive”.
The value for `CCCCOCCOCCOCCO` was “inactive”.
The value for `Nc1ncn([C@@H]2O[C@H](CO)[C@@H](O)[C@H]2O)c(=O)n1` was “inactive”; that for `c1ccc2c(c1)c1cccc3ccc4cccc2c4c31` was “inactive”.
The value for `Nc1ncnc2nc[nH]c12` was “inactive”.
`CN(C)CCN(Cc1cccs1)c1ccccn1`: the Potency entry was “inactive”.
The value for `Nc1ccc(S(=O)(=O)Nc2cnc3ccccc3n2)cc1` was “inactive”; that for `CC1=CC2C3CC(C=C3C)C2C1` (centres undefined) was “inactive”.
The value for `CC(C)(C)NC(=O)[C@H]1CC[C@H]2[C@@H]3CC[C@H]4NC(=O)C=C[C@]4(C)[C@H]3CC[C@]12C` was “inactive”; that for `C[C@]12CC[C@H]3[C@@H](CCC4=CC(=O)CC[C@@]43C)[C@@H]1CC[C@@H]2C(=O)CO` was “inactive”.
The same measure for `CCCCC(CC)COP(=O)(OCC(CC)CCCC)OCC(CC)CCCC` (centres undefined): “inactive”; for `Nc1ccc(Nc2ccccc2)cc1`: “inactive”; for `CC(C)=CCC/C(C)=C\CO`: “inactive”.
Consider `CCCCCCCCCC(=O)OC`, for which the Potency entry was “inactive”.
The value for `S=C(NC1CCCCC1)NC1CCCCC1` was “inactive”; that for `Clc1nc(Cl)c(Cl)c(Cl)c1Cl` was “inactive”.
